Experimental findings from PubChem BioAssay (NCI) are described below.

Structures are written as SMILES. This is part of a sample that, as a whole, favours compounds with a hit. Of some 79,000 tested, about 15% had one in any assay. Calls of active or inactive are those of the source. Cut-off read from the data, not from the text of the source: active = growth inhibition above about 70%; inactive = the rest.

A short description of this assay: NCI Yeast Anticancer Drug Screen. Data for the mec2-1 strain (AID 157). The settings on record: S. cerevisiae mec2-1 strain, at 50.0 µM, stronger effect = higher value. The protocol: Growth inhibition of yeast strains with defined genetic alterations is measured as a screen for potential anti-cancer activity. Selected strains with alterations in DNA damage repair or cell cycle control were exposed to compounds and growth inhibition was measured relative to vehicle treated controls. The strain used in this assay is mec2-1
`CN(C)CCN(Cc1ccccc1)c1ccccc1`: the growth inhibition was -41.6% (inactive).

With `O=C(CS)Nc1ccc2ccccc2c1`, the growth inhibition was -0.85% (inactive).

`O=C(NN=C1CCCCC1)C(=O)NN=C1CCCCC1`: the growth inhibition is 13.6% (inactive).

For `CCCCC(O)c1ccccc1` (stereo not given), the growth inhibition is -4.15% (inactive).

In the case of `O=C(N/N=C/c1ccccc1O)Nc1nn[nH]n1`, the growth inhibition is -10.2% (inactive).

Turning to `CC1=CC(=O)c2ccccc2C1=O`, the growth inhibition is 15.3% (inactive).

As to `COC(=O)c1ccc(C(C)C)cc1`, the growth inhibition is 11.8% (inactive).

Regarding `FC(F)(F)c1ccc2c(c1)N(CCCN1CCN(C3CC3)CC1)c1ccccc1S2`, the growth inhibition is 99.3% (active).

Regarding `COc1cc(CCN=Cc2ccccc2O)c([N+](=O)[O-])cc1OC`, the growth inhibition was -10.5% (inactive).

On to `C/C(=N/NC(N)=O)c1ccco1`, for which the growth inhibition was -1.05% (inactive).

For the molecule `COc1cc2c(cc1OC)[C@H](C(=O)O)[C@@H](c1ccc(OC(C)C)c(OC)c1)N(C)C2=O`, the growth inhibition is -10% (inactive).

As for `O=C(O)CNC(=O)c1ccccc1`, the growth inhibition was -4.45% (inactive).

For `O=C(c1ccc(O)cc1)c1ccc(O)cc1`, the growth inhibition is -6.6% (inactive).

As for `CSc1[nH]c(=O)ncc1F`, the growth inhibition is 4.1% (inactive).

As to `O=C(O)CCC(NC(=O)OCc1ccccc1)C(=O)O` (stereo not given), the growth inhibition is 2.55% (inactive).

On to `Nc1ccc(CC(=O)O)c(N)c1`, for which the growth inhibition is -7.8% (inactive).

With `OC1OC(COC(c2ccccc2)(c2ccccc2)c2ccccc2)C(O)C(O)C1O` (stereo not given), the growth inhibition was -0.95% (inactive).

Regarding `NCCC(=O)c1ccc(Cl)cc1`, the growth inhibition was -10.4% (inactive).

Consider `Oc1ccccc1O`, for which the growth inhibition is 6.7% (inactive).

Take `NC(C(=O)O)c1ccc([N+](=O)[O-])cc1` (stereo not given): the growth inhibition was -14.1% (inactive).

As to `N#Cc1ccc(OC(=O)Nc2ccc(Cl)c(Cl)c2)cc1`, the growth inhibition was -4.4% (inactive).

In the case of `COc1ccc(C2(O)CCCCC2)cc1`, the growth inhibition is -13.2% (inactive).

For the molecule `O=[N+]([O-])c1cccc2nsnc12`, the growth inhibition was 30.6% (inactive).

For `CCOC(=O)Nc1nn[nH]n1`, the growth inhibition is 1.35% (inactive).

Turning to `NC(=O)N/N=C\c1ccco1`, the growth inhibition was -9.8% (inactive).

Take `O=C(Cc1nc2ccc([N+](=O)[O-])cc2nc1CC(=O)c1cccnc1)c1cccnc1`: the growth inhibition was 10.5% (inactive).

In the case of `O=c1c2ccccc2c(Br)c(Br)c2ccccc12`, the growth inhibition was -12.4% (inactive).

In the case of `Cc1cc(/C=C/c2ccc3cc(N(C)C)ccc3[n+]2C)c(C)n1-c1ccccc1`, the growth inhibition was 87.2% (active).

In the case of `O=C(O)c1cccc([N+](=O)[O-])c1O`, the growth inhibition was 1.35% (inactive).

Regarding `CC(=O)OCC1OC(OC2=C(CC=C(C)C)C(=O)c3ccccc3C2=O)C(OC(C)=O)C(OC(C)=O)C1OC(C)=O` (stereo not given), the growth inhibition is 3.85% (inactive).

`CC(=O)C1CCCCC1`: the growth inhibition was 11.2% (inactive).

Take `CN(c1ccccc1)c1ncnc2c1ncn2C`: the growth inhibition is -0.65% (inactive).

For the molecule `CN(C)c1nc2c([nH]1)c(=O)n(C)c(=O)n2C`, the growth inhibition was -15.2% (inactive).

`COc1cc(C2c3cc4c(cc3C3OC(=O)C2C3CO)OCO4)cc(OC)c1OC` (stereo not given): the growth inhibition is -9.95% (inactive).

As to `CN(C)c1ccc(S(=O)(=O)O)cc1`, the growth inhibition was -3.65% (inactive).

With `CCCCC/C=N/Nc1nc(C)cc(=O)[nH]1`, the growth inhibition was -5.6% (inactive).

Consider `Cc1cc(N2CCC(N3CCCC3)CC2)nc(/N=C(\N)Nc2ccc(Cl)c(Cl)c2)n1`, for which the growth inhibition is -2.25% (inactive).

Take `CCCCOC(=O)c1ccc(C(C)C)cc1`: the growth inhibition was 6.85% (inactive).

As for `Cc1ccc(O)c(C(=O)c2ccccc2)c1`, the growth inhibition was -16.7% (inactive).

Take `CC(=O)c1sc2c(c1OC(=O)c1ccc(Cl)cc1Cl)c(=O)n(-c1ccccc1)c(=S)n2-c1ccccc1`: the growth inhibition is -23.3% (inactive).
